Holding throughout (experiment): NCI-60 one-dose screen, 48 h (100 = growth as untreated, 0 = no growth, -100 = all killed)
Conditions in all cases: 10 µM unless noted

Experiment [1] concerns NCI-H23 lung.
Experiment [2] has as its system NCI-H226 lung.
Experiment [3] has as its system NCI-H322M lung.
For experiment [4], the system named is HOP-62 NSCLC.
Experiment [5] relates to NCI-H460 lung.
Experiment [6] relates to HOP-92 NSCLC.
Experiment [7] has as its system NCI-H522 lung.
Experiment [8] relates to A549/ATCC NSCLC.
Experiment [9] deals with 786-0 renal.
In experiment [10] the test system is COLO 205 colon.

The structures appear in SMILES notation. About 83,000 compounds went through this panel and 20% of them were active in at least one assay; those are over-represented in the sample as a whole.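 Cell lines were cultured in 96-well plates, exposed to a single compound concentration, and assessed for percent growth 48 hours later.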 A number with no mark means an inactive call. Active and inactive are the calls of the source. How the source made its calls: active means growth percent below 10; inactive means the rest.

Results on 12 compounds are retold here after PubChem BioAssay (NCI).

Turning to `N#CC1=C(N)OC2=C(C(=O)CCC2)C1c1ccco1` (stereo not given), the growth in experiment [1] was 97.1%; in experiment [2], 103%; in [3], 99.1%; in experiment [4], 91.3%; in experiment [5], 110%; in experiment [6] it was 106%. Besides, the growth was 92.7% in experiment [7], 101% in [8], 101% in experiment [9] and 110% in experiment [10].

`ClC1=C(Cl)C(Cl)=C(Cl)C1=Cc1ccc(Cl)cc1Cl`: the growth was -53.5% (active) in [1]; -33.9% (active) in [2]; 11.3% in [3]; 10.9% in experiment [4]; -16.3% (active) in experiment [5]; -81% (active) in experiment [6]. Moreover, the growth in [7] was -22.8% (active); in experiment [8] it was -38.4% (active); in [9], -40.3% (active); in experiment [10], -34.1% (active).

For the compound `O=c1oc2c([nH]c3ccc4ccccc4c32)c2ccccc12`, the growth in [1] was 93.6%; in [2], 104%; in experiment [3], 101%; in [4], 103%; in experiment [5], 112%; in [6], 90.2%. Further, the growth in experiment [7] was 102%; in experiment [8] it was 134%; in experiment [9], 102%; in [10], 108%.

Take `CCCCCCCCCCCCCCCCC(Br)C(=O)O` (stereo not given): the growth was 110% in experiment [1]; 95.5% in [2]; 115% in [3]; 92.4% in experiment [4]; 108% in experiment [5]; 120% in [6]. In addition, the growth is 80.4% in experiment [7], 103% in [8], 111% in [9] and 119% in [10].

As for `CCc1c(C(=O)Nc2ccc3ccccc3c2)[nH]c(C)c1C(C)=O`, the growth in [1] is 85.8%; in [2] it was 95.7%; in experiment [3], 98.9%; in [4], 96.1%; in experiment [5], 101%; in experiment [6] it was 92.3%. For the same compound, the growth in experiment [7] is 68.7%; in [8], 89.6%; in experiment [9] it was 104%; in experiment [10], 111%.

As for `Cc1cc(C)c(S(=O)(=O)N2CCN(c3cc4c(cc3F)c(=O)c(C(=O)O)cn4C3CC3)CC2)c(C)c1`, the growth is 57.4% in [1]; 71.8% in experiment [2]; 74.7% in [3]; 57.3% in experiment [4]; 39.5% in experiment [5]; 46.9% in [6]. Further, the growth is 67.3% in [7], 20.3% in experiment [8], 75.6% in experiment [9] and 57.6% in experiment [10].

With `COc1cc(Cn2c(SCC(=O)Nc3cc(OC)c(OC)c(OC)c3)nc3ccccc3c2=O)cc(OC)c1OC`, the growth was 77.1% in experiment [1]; 57.7% in experiment [2]; 82.1% in [3]; 42.8% in [4]; 57.8% in experiment [5]; 39.8% in [6]. In addition, the growth in experiment [7] was 34%; in [8] it was 62.9%; in experiment [9] it was 73.6%; in experiment [10], 109%.

Consider `O=C(Nc1ccc(I)cc1)c1cc([N+](=O)[O-])ccc1O`, for which the growth in experiment [1] is 8.5% (active); in experiment [2] it was 45.9%; in experiment [3], 29.7%; in experiment [4], 23.8%; in experiment [5] it was 33.7%; in experiment [6], -6.55% (active). In addition, the growth in experiment [7] was -1.54% (active); in [8], 44.1%; in experiment [9] it was 39.6%; in experiment [10], 37.1%.

`C=C1C(=O)O[C@H]2[C@H]1CC/C(COC(=O)NCc1cc(OC)c(OC)c(OC)c1)=C\CC[C@@]1(C)O[C@@H]21`: the growth in experiment [1] was 86.8%; in [2] it was 76.2%; in [3], 99.5%; in experiment [4] it was 80.4%; in experiment [5], 94%; in [6], 72.4%. Besides, the growth is -42.6% (active) in [7], 88.1% in experiment [8], 40.3% in experiment [9] and 17.6% in experiment [10].

As for `O=C(Cc1c(F)cccc1Cl)Nc1ccc(S(=O)(=O)Nc2ncccn2)cc1`, the growth in experiment [1] was 97.6%; in experiment [2], 99.4%; in experiment [3], 116%; in experiment [4], 96.2%; in experiment [5], 114%; in experiment [6], 91.1%. For the same compound, the growth was 104% in experiment [7], 110% in experiment [8], 103% in experiment [9] and 105% in experiment [10].

As for `Nc1nc(Cl)c2c(ncn2Cc2ccc(CCl)cc2)n1`, the growth was 94% in experiment [1]; 94.5% in [2]; 94.9% in experiment [3]; 120% in experiment [4]; 93.8% in experiment [5]; 54.9% in experiment [6]. Also, the growth in experiment [7] is 76.1%; in experiment [8] it was 83.4%; in experiment [9] it was 103%; in experiment [10], 106%.

For `C=CC(=O)N[C@H](/C=C/C(=O)OCC)Cc1ccc(-c2cc(Cl)cc(Cl)c2)cc1`, the growth in experiment [1] was 76.1%; in experiment [2], 68.9%; in [3], 92.9%; in [4] it was 88.4%; in experiment [5] it was 98.7%; in [6] it was 73.7%. Moreover, the growth in experiment [7] is 51.1%; in experiment [8] it was 76.4%; in experiment [9], 96%; in experiment [10], 95.8%.
